Reference: PubChem BioAssay
Values without a mark were called inactive. For some of these results: Entries with a potency or affinity are not part of this list. Calls of active or inactive are those of the source. Unless noted, the rule behind the calls is not given here.

Key:
[1] = antimalarial activity against Dd2 strain (AID 2302;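 active = growth inhibition above 50% at the single 2 µM test dose, taken to imply half-maximal potency below 2 µM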;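 note: 0% = DMSO untreated growth and 100% = chloroquine plus artemisinin killed control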); conditions: P. falciparum Dd2 in RBCs, LDH growth readout, 72 h; at 2 µM; hits give high values
[2] = HepG2 cytotoxicity, primary screen, cytotoxicity control for P. falciparum antimalarial project, cell-based, ATP luminescence (AID 2303;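 active = inhibition above 50%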;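 note: 0% = DMSO wells and 100% = digitonin-killed cells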); conditions: HepG2 viability, 24-48 h, at 10 µM, hits give high values
[3] = biological target: L-lactate dehydrogenase (Plasmodium falciparum (isolate CDC / Honduras)) (UniProt Q27743); experiment: PfLDH activity inhibition – cell lysate, 3D7 strain, counter-screen for P. falciparum growth inhibition project (AID 2304);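 note: 0% = vehicle and 100% = reference inhibitor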; conditions: P. falciparum 3D7 crude extract, LDH APAD/NBT absorbance; at 2 µM; hits give high values
[4] = inhibition of 3D7 malaria parasite growth – strain 3D7 (AID 2306);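 note: 0% = DMSO wells and 100% = chloroquine plus artemisinin control wells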; conditions: P. falciparum 3D7 erythrocytic growth, LDH absorbance, 72 h; at 2 µM; hits give high values
[5] = biological target: Calcium-dependent protein kinase 1 (Plasmodium falciparum (isolate 3D7)) (UniProt P62344); experiment: PfCDPK1 kinase inhibitors, biochemical, TCAMS library (AID 1159585; cut-off not given, nearly all actives have IC50 up to about 0.98 µM;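 note: inhibitors leave more ATP so luminescence rises with inhibition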); conditions: recombinant PfCDPK1, Kinase-Glo ATP depletion luminescence
[6] = biological target: Plasmodium falciparum protein kinase 6 (PK6, PF3D7_1337100) (UniProt Q8IDW1); experiment: PfPK6 kinase inhibitors, biochemical, TCAMS library (AID 1159586); conditions: recombinant PfPK6, Kinase-Glo ATP depletion luminescence
[7] = biological target: Protein kinase 7 (PK7), Plasmodium falciparum 3D7 (PF3D7_0213400) (UniProt Q7YTF7); experiment: inhibition of Plasmodium PK7 catalytic activity – biochemical, TCAMS antimalarial set, Kinase-Glo luminescence (AID 1159587); conditions: recombinant PfPK7, Kinase-Glo ATP depletion luminescence
[8] = biological target: Calcium-dependent protein kinase 4 (Plasmodium falciparum (isolate 3D7)) (UniProt Q8IBS5); experiment: PfCDPK4 kinase inhibitors, biochemical, TCAMS library (AID 1159588; cut-off not given, nearly all actives have IC50 up to about 0.91 µM); conditions: recombinant PfCDPK4, Kinase-Glo ATP depletion luminescence
Sequence of Calcium-dependent protein kinase 4 (Plasmodium falciparum (isolate 3D7)) (Q8IBS5 whole entry, looked up): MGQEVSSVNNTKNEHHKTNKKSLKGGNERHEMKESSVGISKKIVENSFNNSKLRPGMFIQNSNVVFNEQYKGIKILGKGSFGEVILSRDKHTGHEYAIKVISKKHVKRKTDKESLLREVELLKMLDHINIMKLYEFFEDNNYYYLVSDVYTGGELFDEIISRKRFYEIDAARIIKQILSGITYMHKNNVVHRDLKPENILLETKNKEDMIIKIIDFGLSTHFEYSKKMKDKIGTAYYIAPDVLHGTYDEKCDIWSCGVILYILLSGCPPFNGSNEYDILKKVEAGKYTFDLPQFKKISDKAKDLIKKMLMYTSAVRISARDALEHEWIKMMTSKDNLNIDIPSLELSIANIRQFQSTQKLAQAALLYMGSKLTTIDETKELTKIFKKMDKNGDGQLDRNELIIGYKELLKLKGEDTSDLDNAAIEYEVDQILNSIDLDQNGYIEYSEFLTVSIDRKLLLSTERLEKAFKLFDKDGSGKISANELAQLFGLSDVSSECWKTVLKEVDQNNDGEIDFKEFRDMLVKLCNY

Sequence of Protein kinase 7 (PK7), Plasmodium falciparum 3D7 (PF3D7_0213400) (Q7YTF7 1-343): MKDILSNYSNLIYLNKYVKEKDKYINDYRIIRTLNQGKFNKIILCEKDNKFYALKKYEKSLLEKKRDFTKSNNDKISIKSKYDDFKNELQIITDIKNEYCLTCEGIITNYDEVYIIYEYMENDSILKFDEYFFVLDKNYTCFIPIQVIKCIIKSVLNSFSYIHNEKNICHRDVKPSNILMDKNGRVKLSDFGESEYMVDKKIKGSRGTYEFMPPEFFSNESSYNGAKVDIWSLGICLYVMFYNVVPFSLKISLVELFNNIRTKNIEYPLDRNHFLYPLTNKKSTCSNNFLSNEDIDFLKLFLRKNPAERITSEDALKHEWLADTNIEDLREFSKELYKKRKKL
Sequence of Calcium-dependent protein kinase 1 (Plasmodium falciparum (isolate 3D7)) (P62344 whole entry, looked up): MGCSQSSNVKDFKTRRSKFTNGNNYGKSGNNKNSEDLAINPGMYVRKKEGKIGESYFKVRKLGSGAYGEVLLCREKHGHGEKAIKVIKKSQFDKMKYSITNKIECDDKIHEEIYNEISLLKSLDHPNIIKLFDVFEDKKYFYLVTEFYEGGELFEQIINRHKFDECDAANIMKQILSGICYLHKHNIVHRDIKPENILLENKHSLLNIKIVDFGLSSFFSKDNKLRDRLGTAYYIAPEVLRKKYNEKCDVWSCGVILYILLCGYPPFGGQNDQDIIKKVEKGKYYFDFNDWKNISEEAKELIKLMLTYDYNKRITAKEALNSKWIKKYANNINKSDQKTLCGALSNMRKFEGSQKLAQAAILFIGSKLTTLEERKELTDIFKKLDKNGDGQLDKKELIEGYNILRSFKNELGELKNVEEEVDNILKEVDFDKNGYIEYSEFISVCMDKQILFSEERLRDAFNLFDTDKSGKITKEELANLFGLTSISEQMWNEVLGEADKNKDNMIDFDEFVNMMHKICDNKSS
Sequence of Plasmodium falciparum protein kinase 6 (PK6, PF3D7_1337100) (Q8IDW1 1-305): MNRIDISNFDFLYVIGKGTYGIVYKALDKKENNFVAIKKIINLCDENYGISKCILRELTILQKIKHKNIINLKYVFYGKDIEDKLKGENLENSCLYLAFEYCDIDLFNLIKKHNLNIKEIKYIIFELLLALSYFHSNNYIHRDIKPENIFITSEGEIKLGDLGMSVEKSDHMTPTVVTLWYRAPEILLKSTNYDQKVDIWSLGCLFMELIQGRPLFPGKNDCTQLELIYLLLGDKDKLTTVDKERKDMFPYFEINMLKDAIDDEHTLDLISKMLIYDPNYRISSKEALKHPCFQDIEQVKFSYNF
Sequence of L-lactate dehydrogenase (Plasmodium falciparum (isolate CDC / Honduras)) (Q27743 whole entry, looked up): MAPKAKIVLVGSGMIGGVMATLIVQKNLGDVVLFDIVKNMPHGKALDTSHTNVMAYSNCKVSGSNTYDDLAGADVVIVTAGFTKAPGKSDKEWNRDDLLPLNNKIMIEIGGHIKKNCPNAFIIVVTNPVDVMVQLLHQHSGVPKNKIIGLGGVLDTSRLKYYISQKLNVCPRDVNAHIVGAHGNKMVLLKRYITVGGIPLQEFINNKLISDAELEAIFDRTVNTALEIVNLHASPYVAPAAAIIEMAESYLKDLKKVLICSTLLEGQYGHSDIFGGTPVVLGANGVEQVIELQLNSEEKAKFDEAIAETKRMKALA

SMILES	growth inhibition [1]	inhibition [2]	inhibition [3]	growth inhibition [4]	outcome [5]	outcome [6]	outcome [7]	outcome [8]
O=C(NCCCNc1ccnc2cc(Cl)ccc12)c1ccccc1F	97% (active)	18%	3%	100% (active)	inactive	inactive	inactive	inactive
CN(C)c1c(CNCCCCCCNCc2ccc3ccccc3c2N(C)C)ccc2ccccc12	51% (active)	100% (active)	-2%	100% (active)	inactive	inactive	inactive	inactive
CN(C)CCCn1cncc1-c1ccc2ncnc(Nc3ccc4c(cnn4Cc4ccccc4)c3)c2c1	77% (active)	17%	-2%	101% (active)	inactive	inactive	inactive	inactive
O=C(NCCc1ccccc1F)c1cc(Br)cc(N2CCN(c3ccncc3)CC2)c1	67% (active)	29%	-2%	97% (active)	inactive	inactive	inactive	inactive
CC(C)c1cccc(OCC2CCN(c3ccc(C(=O)Nc4ccccc4)cn3)CC2)c1	90% (active)	9%	4%	95% (active)	inactive	inactive	inactive	inactive
COc1cccc2cc(C(=O)N[C@@H](CC(C)C)C(=O)N[C@H](/C=N/N3CCOC3=O)CC(C)C)oc12	72% (active)	4%	-2%	90% (active)	inactive	inactive	inactive	inactive
Cn1c(NC(=O)C2CCC(CNC(=O)c3ccc(O)c(-c4cccc([N+](=O)[O-])c4)c3)CC2)nc2ccccc21 (stereo not given)	97% (active)	6%	-5%	95% (active)	inactive	inactive	inactive	inactive
NC(=O)c1ccccc1Nc1nc(Nc2ccc(N3CCOCC3)cc2)ncc1[N+](=O)[O-]	96% (active)	53% (active)	1%	98% (active)	inactive	inactive	inactive	inactive
CNc1ccc(CNCc2cccc(-c3ccc(-c4nc5c(C)cccc5[nH]4)s3)c2)cc1	88% (active)	23%	-2%	101% (active)	inactive	inactive	inactive	inactive
Oc1ccc(CCNCCCCCCNCCc2ccc(Cl)c(Cl)c2)cc1O	2%	21%	-1%	101% (active)	inactive	inactive	inactive	inactive
CC(C)(C)c1ccc2nc(-c3ccc(C(=O)NCc4cccc(C(F)(F)F)c4)cc3)[nH]c2c1	26%	9%	-1%	98% (active)	inactive	inactive	inactive	inactive
Cc1ccc(S(=O)(=O)n2nccc2-c2c(-c3ccc(Cl)cc3)noc2C)cc1	97% (active)	-1%	-2%	97% (active)	inactive	inactive	inactive	inactive
O=C(Nc1cccc(-c2cccc(-c3nc4ccccc4[nH]3)c2)c1)c1csnn1	27%	31%	5%	90% (active)	inactive	inactive	inactive	inactive
Cc1cc(NCCCCCCNc2cc(C)nc3c(C)cccc23)c2cccc(C)c2n1	9%	23%	-2%	100% (active)	inactive	inactive	inactive	inactive
Cc1ccc(C2CCN(CCCCNC(=O)c3ccc(NC(=O)c4ccc(Cl)cc4)cc3)CC2)c(OCC(F)(F)F)c1	84% (active)	32%	-4%	99% (active)	inactive	inactive	inactive	inactive
CO/C(=C\C=C\c1cc2cc(Cl)c(Cl)cc2[nH]1)C(=O)NCCCN1CCCC[C@@H]1C	83% (active)	33%	1%	99% (active)	inactive	inactive	inactive	inactive
Fc1ccc2nc(-c3ccc(-c4ccc(CN5CCN(CCN6CCOCC6)CC5)cc4)s3)[nH]c2c1	98% (active)	39%	-3%	99% (active)	inactive	inactive	inactive	inactive
Cc1ccc(OCCCCONC(=O)c2ccccc2)cc1	1%	6%	-2%	96% (active)	inactive	inactive	inactive	inactive
COc1ccc(Nc2nccc(-c3cccc(NC(=O)c4cc5cc(F)ccc5[nH]4)c3)n2)cc1	37%	3%	5%	92% (active)	inactive	inactive	inactive	inactive
CC(=O)Nc1ccc(OCCCCN(Cc2ccccc2OC(F)(F)F)c2ccc(C(F)(F)F)c(C#N)c2)c(Cl)c1	96% (active)	11%	-2%	89% (active)	inactive	inactive	inactive	inactive
